Assay results from PubChem BioAssay (NCATS).
A number with no mark means an inactive call. Records with an inconclusive call do not appear. Where a call stands in place of a potency, no number is given. Calls of active or inactive are those of the source. Calls come from the whole dose curve; as a rule, active = well fitted curve in the direction sought with a large enough effect; inconclusive = small, poorly fitted or top-dose-only effect, or another doubt; inactive = no such curve, though single readings can be large; an effect the other way counts as inactive or inconclusive. Numbered stars: 1 amine (or outer) side, 2 acyl side, 3 side chain; on linkers, the order of the positions; unused ones are H or OH. Square brackets hold non-standard residues; d marks the D form. Peptide text beside a SMILES is read from it. ξ: configuration not given here. X4 = O=C(C1CC2(c3ccc(O)cc3)c3ccccc3NC2N1[*:1])[*:2]; ξW = NC(Cc1c[nH]c2ccccc12)C(=O)O; ξY = NC(Cc1ccc(O)cc1)C(=O)O

Columns and labels:
[1] = OV-SAHO Cancer Cell Toxicity qHTS against the NCATS CANVASS Library (AID 1347348); note: series mostly up to about 38 µM; nearly all actives have a fitted effect of over 55% in size
How it was run: (§1)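 Cells were seeded at 1000 per well, allowed 4 h at 37 degrees C/5% CO2, then pin-treated with an 11-point compound series. After 72 h, viability was read as CellTiter-Glo luminescence following 15min at room temperature.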

[2] = SW1088 Cancer Cell Toxicity qHTS against the NCATS CANVASS Library (AID 1347350); note: nearly all actives have a fitted effect of over 75% in size
How it was run: as §1

[3] = HPAF-II 24hr Apoptosis Induction qHTS against the NCATS CANVASS Library (AID 1347356)
How it was run: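 Caspase-Glo 3/7 luminescence, read after 15 min room-temperature development, measures apoptosis in HPAF-II cells treated 24 h at 37 degrees C with an 11-point concentration series; 500 cells/well; doxorubicin control.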

[4] = HPAF-II 12hr Apoptosis Induction qHTS against the NCATS CANVASS Library (AID 1347358)
How it was run: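 Caspase-3/7 activation by DEVD-substrate luminescence (Caspase-Glo 3/7, 15 min, room temperature) after a 12-hour compound exposure in 11 concentrations, of HPAF-II pancreatic cells seeded at 500/well in DMEM with 10% FBS.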

[5] = HEK293 24hr Apoptosis Induction qHTS against the NCATS CANVASS Library (AID 1347359)
How it was run: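 Caspase-3/7 activation measured as luminescence from the DEVD-based Caspase-Glo reagent, 15 min at room temperature, following 24-hour compound treatment of HEK293 cells.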

[6] = test system: NAD(P)H diaphorase (Clostridium kluyveri); assay: Diaphorse counterscreen qHTS: Assay Interference Panel against the NCATS CANVASS Library (AID 1347362)
How it was run: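 Counterscreen for coupling-enzyme interference: resorufin fluorescence from resazurin/NADH turnover, read after 5 min at room temperature. Compounds were tested over an 11-point series after 15 min dark preincubation with diaphorase in PBS-Tween.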

[7] = target: Luciferin 4-monooxygenase (Photinus pyralis) (UniProt P08659); assay: Firefly luciferase counterscreen qHTS: Assay Interference Panel against the NCATS CANVASS Library (AID 1347363); note: series mostly up to about 57 µM
Chain of Luciferin 4-monooxygenase (Photinus pyralis) (P08659 whole entry, looked up): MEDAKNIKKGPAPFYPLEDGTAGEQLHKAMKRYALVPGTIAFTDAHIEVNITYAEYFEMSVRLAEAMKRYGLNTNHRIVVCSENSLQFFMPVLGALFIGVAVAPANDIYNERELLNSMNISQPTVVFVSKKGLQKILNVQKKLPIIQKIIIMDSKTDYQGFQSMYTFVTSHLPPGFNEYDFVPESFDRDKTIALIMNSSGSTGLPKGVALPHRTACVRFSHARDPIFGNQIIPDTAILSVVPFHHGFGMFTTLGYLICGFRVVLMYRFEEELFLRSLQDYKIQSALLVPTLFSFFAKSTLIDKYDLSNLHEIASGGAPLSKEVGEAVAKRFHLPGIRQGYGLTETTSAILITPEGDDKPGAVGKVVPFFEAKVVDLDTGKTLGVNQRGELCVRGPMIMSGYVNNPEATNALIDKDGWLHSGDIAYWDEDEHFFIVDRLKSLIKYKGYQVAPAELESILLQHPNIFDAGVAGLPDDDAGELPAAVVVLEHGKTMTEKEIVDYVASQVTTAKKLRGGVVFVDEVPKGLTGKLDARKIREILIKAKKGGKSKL
How it was run: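 Luminescence inhibition readout: compounds (11-point qHTS) sat 15 min at room temperature with substrate mix (0.013 mM luciferin and ATP), then firefly luciferase was added and signal read 5 min later.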

[8] = KB-8-5-11 Cancer Cell Toxicity qHTS against the NCATS CANVASS Library (AID 1347364); note: nearly all actives have a fitted effect of over 75% in size
How it was run: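 Viability read as CellTiter-Glo luminescence after 72 h at 37 °C, 5% CO2. 11-point compound series on 500 KB-8-5-11 cells/well in DMEM/10% FBS. Follow-up plating included 1 uM tariquidar in the medium.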

[9] = KB-3-1 Cancer Cell Toxicity qHTS against the NCATS CANVASS Library (AID 1347366); note: nearly all actives have a fitted effect of over 75% in size
How it was run: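 500 KB-3-1 cells/well; compounds pin-transferred, 11-pnt series; 72 hr, 37C/5% CO2; CellTiter-Glo, 10 min RT; luminescence read-out.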

[10] = target: Nuclear receptor subfamily 1 group I member 3 (Homo sapiens) (UniProt Q14994); assay: qHTS for Constitutive Androstane Receptor (CAR) Antagonist screened against the NCATS CANVASS Library (AID 1347372);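 note: cells stimulated with 50 nM CITCO agonist so inhibition reflects antagonism; series mostly up to about 46 µM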
Chain of Nuclear receptor subfamily 1 group I member 3 (Homo sapiens) (Q14994 whole entry, looked up): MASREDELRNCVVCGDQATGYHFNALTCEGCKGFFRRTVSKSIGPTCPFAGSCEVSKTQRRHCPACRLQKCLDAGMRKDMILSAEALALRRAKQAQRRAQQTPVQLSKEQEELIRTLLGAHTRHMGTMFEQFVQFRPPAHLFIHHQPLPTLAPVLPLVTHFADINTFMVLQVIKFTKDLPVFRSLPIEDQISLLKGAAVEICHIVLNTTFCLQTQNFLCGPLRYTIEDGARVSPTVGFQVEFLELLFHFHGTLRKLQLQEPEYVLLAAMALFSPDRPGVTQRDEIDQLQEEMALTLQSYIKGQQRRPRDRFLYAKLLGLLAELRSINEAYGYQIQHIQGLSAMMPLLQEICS
How it was run: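 Antagonist mode: compound added alongside 50 nM CITCO to HepG2-hCAR-CYP2B6 reporter cells, 24hr at 37C. Viability by CellTiter-Fluor fluorescence, then CAR-driven luciferase by ONE-Glo luminescence.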

[11] = qHTS for Hypoxia signaling pathway (HIF-1) agonists against the NCATS CANVASS Library (AID 1347375)
How it was run: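 Beta-lactamase reporter under HRE control in ME-180 cells; compounds (11-point qHTS series) added after 5 hrs plating, then 17 hrs at 37C. FRET substrate read after 2 hr; same-well CellTiter-Glo luminescence gave viability and normalization.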

[12] = 10-beta competent E. coli microbial cell viability qHTS against the NCATS CANVASS Library (AID 1347376); note: series mostly up to about 46 µM
How it was run: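 Read-out: BacTiter-Glo ATP luminescence, taken 20 min after reagent addition. Beforehand, 10-beta competent E. coli at 0.2 OD had been incubated overnight at 37C with compounds at 11 concentrations.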

[13] = DH5-alpha competent E. coli microbial cell viability qHTS against the NCATS CANVASS Library (AID 1347377); settings: outcome: dose series up to 46.1 µM unless noted
How it was run: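 Bacterial viability as ATP-dependent luminescence (BacTiter-Glo), read after overnight 37 °C exposure of DH5-alpha competent E. coli to compounds in 11-point titration.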

[14] = qHTS for H2AX Agonists against the NCATS CANVASS Library (AID 1347378)
How it was run: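 TR-FRET readout (ex 320 nm, em 665/620 nm ratio) of phospho-H2AX (S139) in CHO-K1 lysates. Cells treated 3 hr at 37C with compound titration, 0.76% DMSO; lysis 30 min, antibody detection 24 hr at RT.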

[15] = qHTS for Activators of p53 Stress Response Pathway screened against the NCATS CANVASS Library (AID 1347388)
How it was run: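 Beta-lactamase reporter driven by p53 response elements in HCT-116 cells, read as the 460 nm/530 nm emission ratio after CCF4 loading, following 16 h of exposure to an 11-point series. Cell viability was measured in the same wells by CellTiter-Glo luminescence.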

[16] = qHTS assay for small molecule disruptors of mitochondrial membrane potential screened against the NCATS CANVASS Library (AID 1347389); note: series mostly up to about 46 µM; nearly all actives have a fitted effect of over 60% in size
How it was run: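 Mitochondrial membrane potential in HepG2: 1 h compound treatment (11-point concentration series), 30 min m-MPI dye at 37C, then dual fluorescence of J-aggregates (ex 540/em 590) and monomers (ex 490/em 535); lower red/green ratio indicates depolarization.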

[17] = Secretion counterscreen for inhibitors of the SERCaMP assay screened against the NCATS CANVASS Library (AID 1347390);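 note: light from luciferase secreted into medium read as a measure of general secretion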; note: potency is the fitted concentration of half-maximal effect
How it was run: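 Luminescence from constitutively secreted GLuc in SH-SY5Y-GLuc STOP cells, read after coelenterazine addition, served as read-out. Compounds tested 0.001 - 77 uM for 20 h at 37C; Brefeldin A as positive control.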

[18] = qHTS for activators of dead-cell proteases activity screened against the NCATS CANVASS Library (AID 1347392);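 note: luminescence from protease leaking out of membrane-damaged cells cleaving impermeant substrate; rising signal means more cytotoxicity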
How it was run: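 Luminescent dead-cell protease readout (AAF-aminoluciferin, 15 min, room temperature) after 5 h compound treatment of HepG2 cells (2000/well, pre-attached 18 h). Eleven concentrations.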

[19] = qHTS for inhibitors of Wild type Zika virus screened against the NCATS CANVASS Library (AID 1347396);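 note: ATP luminescence of surviving cells so rescue from viral cell killing; series mostly up to about 46 µM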
How it was run: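 Using ATP-based luminescence (CellTiter Glo), this screen scores rescue of Vero 766 cells from wild-type Zika killing at 72 h post-infection. Compounds are tested in a concentration series.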

[20] = Viability qHTS for inhibitors of the SERCaMP assay screened against the NCATS CANVASS Library (AID 1347400); note: series mostly up to about 92 µM; nearly all actives have a fitted effect of over 70% in size
How it was run: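 CellTiter-Glo luminescence measured cytotoxicity after 48 h at 37C of compound treatment (11-point series). Cells were SH-SY5Y-GLuc SERCaMP MJH297 derivatives, seeded at 1000 per well 4 h beforehand.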

SMILES | Potency [1] | Potency [2] | outcome [3] | Potency [4] | Potency [5] | Potency [6] | Potency [7] | Potency [8] | Potency [9] | Potency [10] | Potency [11] | outcome [12] | outcome [13] | Potency [14] | Potency [15] | Potency [16] | Potency [17] | Potency [18] | Potency [19] | Potency [20]
CC[C@@H]1C[C@@]2(CC)OC(=O)[C@@]3(CC)OC(=O)[C@@H]1[C@@H]23 | inactive | inactive | inactive | inactive | inactive | inactive | inactive | inactive | inactive | inactive | inactive | inactive | inactive | inactive | inactive | inactive | inactive | inactive | inactive | inactive
Cc1cc(O)cc2oc(C[C@H](C)O)cc(=O)c12 | inactive | inactive | inactive | inactive | inactive | inactive | inactive | inactive | inactive | inactive | inactive | inactive | inactive | inactive | inactive | inactive | inactive | inactive | inactive | inactive
C/C1=C\CC(=O)/C=C/C=C\c2csc(n2)[C@@H](C)NC(=O)C[C@@](S)([C@@H](C)C(=O)O)CC1 | inactive | inactive | inactive | inactive | inactive |  |  | inactive | inactive | inactive | inactive | inactive | inactive |  | inactive | inactive | inactive | inactive | inactive | inactive
COC1C(O)C(OC(N)=O)C(Oc2ccc3c(O)c(NC(=O)c4ccc(O)c(CC=C(C)C)c4)c(=O)oc3c2C)OC1(C)C (configuration not stated) | inactive | inactive | inactive | inactive | inactive | inactive | inactive | inactive | inactive | inactive | inactive |  | inactive | inactive | inactive |  | 24.3 µM (active) | inactive | inactive | inactive
OCc1ccc2ocnc2c1 | inactive | inactive | inactive | inactive | inactive | inactive | inactive | inactive | inactive | inactive | inactive | inactive | inactive | inactive | inactive | inactive | inactive | inactive | inactive | inactive
O=C(O)[C@@]12COC3(O)C1CCN1CC[C@H]3[C@@H]1c1c2[nH]c2ccccc12 | inactive | inactive | inactive | inactive | inactive | inactive | inactive | inactive | inactive | inactive | inactive | inactive | inactive | inactive | inactive | inactive | inactive | inactive | inactive | inactive
COc1ccc2cc(NC(=O)C3=NO[C@H]4[C@H](O)C=C[C@@H](Cl)[C@@]4(O)C3)c(=O)oc2c1OC | inactive | inactive | inactive | inactive | inactive | inactive | inactive | inactive | inactive | inactive | inactive | inactive | inactive | inactive | inactive | inactive |  | inactive | inactive | inactive
COc1cc(/C=C/C(=O)O)ccc1O | inactive | inactive | inactive | inactive | inactive | inactive | inactive | inactive | inactive | inactive | inactive | inactive | inactive | inactive | inactive | inactive |  | inactive | inactive | inactive
CC[C@H](C)[C@H](NC(=O)C(Cc1ccc(O)cc1)NC(=O)C(Cc1c[nH]c2ccccc12)NC(=O)[C@H](C)N)C(=O)N1C(C(=O)NC(Cc2ccc(O)cc2)C(=O)O)CC2(c3ccc(O)cc3)c3ccccc3NC12 (some centres not stated) (H-A[ξW][ξY]I[X4][ξY]-OH) | inactive | inactive | inactive | inactive | inactive | inactive | inactive | inactive | inactive | inactive | inactive | inactive | inactive | inactive | inactive | inactive | inactive | inactive | inactive | inactive
C[C@]12CC[C@]3(C1)[C@H](CC2=O)CC(OC(=O)c1ccccc1)[C@H]1[C@@](CO)(C(=O)O)CCC[C@@]13C (some centres not stated) | inactive | inactive | inactive | inactive | inactive | inactive | inactive | inactive | inactive | inactive | inactive | inactive | inactive | inactive | inactive | inactive |  | inactive | inactive | inactive
O=C(O)CC1OC(=O)c2c(O)cccc21 (configuration not stated) | inactive | inactive | inactive | inactive | inactive | inactive | inactive | inactive | inactive | inactive | inactive | inactive | inactive | inactive | inactive | inactive | inactive | inactive | inactive | inactive
